Screens as filed in PubChem BioAssay.
A3A deaminase: blocks human APOBEC3A ssDNA deamination. P31941. recombinant A3A, FAM/TAMRA ssDNA deamination fluorescence. inhibition, % at 20 µM. actives 0.41% (n = 330,000);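 active = at least 40% inhibition at 20 µM here, with at most 30% in a related deaminase screen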;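 note: plate controls were A3A with DMSO for no effect and wells lacking A3A enzyme for full effect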
Target sequence (P31941 whole entry, looked up): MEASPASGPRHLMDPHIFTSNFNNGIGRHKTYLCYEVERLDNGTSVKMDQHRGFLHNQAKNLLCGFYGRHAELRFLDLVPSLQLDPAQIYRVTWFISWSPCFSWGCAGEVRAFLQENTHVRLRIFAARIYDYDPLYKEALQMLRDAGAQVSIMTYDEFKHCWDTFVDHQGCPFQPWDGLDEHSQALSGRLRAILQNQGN
PABP FP inh: PABP-poly(A) binding inhibition; actives 1% (n = 290,000); P11940; calls only at 35 µM; PABP-poly(A) RNA binding, fluorescence polarization; AID 2014;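 note: calls also rest on retests at 20 µM and on dose response follow-up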
PABP1 MLLE inh: blocks PAM2 peptide binding to the PABP1 MLLE domain; P11940; GST-MLLE / FITC-PAM2 fluorescence polarization; inhibition, % at 20 µM; actives 0.36% (n = 360,000); AID 588489; in the data active = inhibition above about 35%, passing the limit was not always enough;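 note: plate controls were DMSO wells with GST-MLLE for no effect and wells lacking GST-MLLE protein for full effect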
PHOSPHO1 block: blocks human PHOSPHO1 phosphatase activity; AID 1565; recombinant PHOSPHO1, absorbance phosphatase assay; actives 1.1% (n = 290,000); inhibition, % at 13.3 µM; in the data active = inhibition above about 60%
eIF4H FP inh: inhibitors of RNA binding by human eIF4H | Q15056 | actives 0.94% (n = 290,000) | eIF4H fluorescence polarization binding assay | inhibition, % at 35 µM;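 note: calls also rest on retests at 20 µM and on dose response follow-up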
A3G deaminase: blocks human APOBEC3G single-stranded DNA deamination; inhibition, % at 20 µM; AID 493012; actives 0.28% (n = 330,000); Q9HC16; recombinant A3G, ssDNA deamination FAM/TAMRA fluorescence;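 active = inhibition of at least 40% at 20 µM, with no more than 30% in the related APOBEC3A deaminase screen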;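 note: plate controls were DMSO wells with A3G for no effect and wells lacking A3G enzyme for full effect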
Target sequence (Q9HC16 whole entry, looked up): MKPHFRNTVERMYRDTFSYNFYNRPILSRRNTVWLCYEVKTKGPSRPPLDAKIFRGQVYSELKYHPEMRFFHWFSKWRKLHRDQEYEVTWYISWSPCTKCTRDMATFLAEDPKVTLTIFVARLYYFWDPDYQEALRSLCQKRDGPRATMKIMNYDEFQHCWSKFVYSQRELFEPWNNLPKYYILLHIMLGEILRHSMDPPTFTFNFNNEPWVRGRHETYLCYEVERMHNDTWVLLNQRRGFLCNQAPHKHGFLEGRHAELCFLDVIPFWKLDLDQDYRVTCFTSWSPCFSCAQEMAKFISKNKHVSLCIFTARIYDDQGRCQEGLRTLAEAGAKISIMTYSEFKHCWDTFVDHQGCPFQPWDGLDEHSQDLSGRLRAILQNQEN
* hit, by the source's call; i = inactive; u = inconclusive; x = no result shown; + = active, no number. An excerpt weighted towards active compounds, which were near 2.6% of everything screened. Unless noted, the rule behind the calls is not given here.

SMILES | A3A deaminase | PABP FP inh | PABP1 MLLE inh | PHOSPHO1 block | eIF4H FP inh | A3G deaminase
COc1ccc(-n2nc(C(=O)NCc3ccco3)c3c4ccccc4n(C)c3c2=O)cc1 | -5.2 | + | 8.3 | -15.4 | 2.8* | -5.8
CCOc1ccccc1NC1=C(OC)C(=O)C(Nc2ccccc2OCC)=C(OC)C1=O | x | x | 11.2 | x | x | x
COc1ccc(NC(=O)CN(C)C(=O)c2cccc(S(=O)(=O)Nc3ccccc3Cl)c2)cc1 | -1.3 | x | -2.8 | x | x | -6.4
CCS(=O)(=O)CCSc1nc2ccccc2s1 | -5.8 | i | 23.2 | -9.6 | -8.3 | -7.2
Cc1c(Cc2ccc3c(c2)OCO3)sc(NC(=O)c2cccc3ccccc23)c1C(N)=O | -0.7 | i | 17.7 | 8.7 | -12.2 | 12.8
N#Cc1c(-c2ccco2)cc(-c2ccccn2)nc1N | 23.0 | + | -26.2 | 10.9 | 70.5* | 23.1
COc1cc(/C=C2\SC(=Nc3ccccc3)N(CCc3c[nH]c4ccccc34)C2=O)ccc1OC(C)C(=O)O (stereo unspecified) | -0.6 | i | -22.1 | -20.7 | 15.1 | -6.9
Cc1ccc(Cn2cccc(NC(=O)NC3CCCCC3)c2=O)cc1 | -3.1 | i | -0.4 | 66.4* | 3.0 | -4.1
CC(C)N1CC2=C(OC(N)=C(C#N)C2c2cccnc2)/C(=C/c2cccnc2)C1 (stereo unspecified) | -4.1 | + | 26.1 | 25.9 | 88.4* | -4.7
C[C@H](CO)N1C[C@H](C)[C@@H](CN(C)S(=O)(=O)c2cn(C)cn2)Oc2cc(Br)ccc2S1(=O)=O | x | x | -3.5 | x | x | x
COc1ccc(CCNc2nc(-c3ccncc3)cs2)cc1OC | -0.6 | i | -7.3 | 12.9 | 9.9 | -8.9
O=C(CSc1nc2ccccc2c(=O)[nH]1)N1CCOCC1 | 2.8 | i | 2.5 | -22.8 | 12.7 | -6.0
CCc1noc(C)c1C(=O)Nc1nc(-c2ccc(Cl)cc2Cl)cs1 | 1.8 | i | -13.1 | -24.5 | -2.6 | -4.9
CCOC(=O)c1ccc(NC(=O)CN2CCN(C(=O)c3ccco3)CC2)cc1 | 3.7 | i | -7.4 | 75.0* | -2.1 | 4.4
Cc1ccc(NC(=S)NNC(=O)c2cn(C)nc2C)cc1 | -2.8 | i | -20.7 | 88.9* | 2.5 | -2.1
Clc1ccc2nc(CSc3nnc4ccccn34)cn2c1 | -3.0 | i | -15.6 | 60.3* | -0.3 | -3.5
CCc1nc(N2CCN(C(=O)CCl)CC2)c2c3c(sc2n1)CC(C)CC3 (stereo unspecified) | -1.4 | i | 3.6 | 17.4 | -6.1 | -7.3
Cc1cc(/C=C2/C(=N)N3C(c4ccccc4)=CSC3=NC2=O)c(C)n1-c1ccccc1 | -2.4 | + | -29.1 | 6.0 | 89.7* | -8.8
O=C(O)CSc1nc2ccccc2s1 | -1.2 | i | 11.3 | 2.1 | -10.5 | -5.0
CC(C)CN(CC(C)C)C1=N/C(=C\c2ccco2)C(=O)N1c1ccccc1 | -1.3 | + | -49.8 | -15.2 | 69.2 | 0.2
c1ccc(-n2nnc3c(N4CCOCC4)ncnc32)cc1 | -0.4 | i | 39.1 | 68.5* | -6.2 | 0.6
Cc1ccc(CNC(=O)c2ccc(CN3CCOCC3)cc2)cc1 | 34.0 | i | -94.0 | 83.5* | -3.5 | 14.1
Cc1ccc2nc3sc(C(=O)N4CCOCC4)c(N)c3cc2c1 | 2.7 | i | 16.0 | 85.6* | 0.3 | 10.9
COC(=O)CCCCCCCCC(O)CN(C)C (stereo unspecified) | 1.4 | i | 2.3 | 15.0 | -3.6 | 0.5
COc1ccc2c(C(=O)CN3CCN(c4ccccc4)CC3)c[nH]c2c1 | -4.1 | + | -35.7 | -9.3 | 68.9* | -10.2
SMILES | A3A deaminase | PABP FP inh | PABP1 MLLE inh | PHOSPHO1 block | eIF4H FP inh | A3G deaminase
Cc1cc(/C=C2/C(=O)NN(c3ccccc3)C2=O)c(C)n1-c1cccc(O)c1 | -0.6 | i | -7.4 | -8.7 | 62.2* | 5.4
COc1ccccc1NS(=O)(=O)c1cc(NC(C)=O)ccc1N1CCCCC1 | -0.9 | i | 33.9 | -21.4 | 5.4 | 21.8
C[C@H](CO)N1C[C@H](C)[C@@H](CN(C)C(=O)Nc2ccc3c(c2)OCO3)Oc2c(NC(=O)Nc3ccc(C(F)(F)F)cc3)cccc2C1=O | 2.6 | x | -1.3 | x | x | -0.4
CCCCNC(=O)c1ccc2nc(-c3ccco3)c(-c3ccco3)nc2c1 | 58.9 | + | 19.6 | -9.0 | 93.9* | 41.4
COc1cccc(/C=C/C(=O)NCc2ccc3c(c2)OCO3)c1 | -4.6 | i | -2.0 | 23.7 | 12.0 | -9.3
Cc1cc(/C=c2\sc3nc4ccccc4n3c2=O)c(C)n1-c1ccc(C(=O)O)cc1 | x | + | -43.6 | 6.2 | 64.2 | x
Cc1cc(C)c(O)c(NC(=S)NC(=O)Cc2ccccc2)c1 | 1.6 | i | 41.8* | 19.0 | -6.9 | -0.5
CC1(C)O[C@@H]2[C@H](O1)[C@@H](CO)O[C@H]2n1ccc(=O)[nH]c1=O | 0.2 | x | -9.9 | x | x | -9.6
CON/C=N/C(=S)Nc1ncc(C(F)(F)F)cc1Cl | 0.1 | i | 42.1* | 43.1 | -8.5 | -4.7
Cc1nnc(NC(=O)c2c(-c3ccccc3Cl)noc2C)s1 | -1.1 | i | 11.9 | 60.1* | -2.3 | -1.1
CC(=O)c1ccc(NC(=O)c2ccc3nc(-c4ccco4)c(-c4ccco4)nc3c2)cc1 | 96.2 | + | 8.1 | 97.9* | 103.4* | 87.3
CCOc1ccc2nc3sc(C(=O)N4CCN(C)CC4)c(N)c3cc2c1 | 2.1 | i | 3.6 | -16.3 | 15.2 | 5.5
COc1ccc(CN2CCOCCOCCN(Cc3ccc(OC)cc3)CCOCCOCC2)cc1 | -0.1 | i | 8.3 | -14.5 | 4.4 | -5.6
CC(C)(C)NC(=O)CN(C(=O)CCC(=O)Nc1nccs1)c1cccc(C(F)(F)F)c1 | -0.1 | i | 6.7 | 60.0* | -8.9 | -6.8
O=C1C2C3C=CC(CC3)C2C(=O)N1c1ccc(F)cc1 (stereo unspecified) | 1.1 | i | -13.8 | 23.5 | 4.1 | -3.6
NC(=S)NN=C1c2cc(S(=O)(=O)N3CCOCC3)ccc2-c2ccc(S(=O)(=O)N3CCOCC3)cc21 | 4.2 | i | 39.6* | -12.0 | 2.0 | 2.2
COc1cccc(CN2CCC(n3nccc3NC(=O)CCOc3ccccc3)CC2)c1O | -0.6 | i | -21.9 | 9.6 | 2.3 | -2.2
COc1ccc(S(=O)(=O)N2CCC(O)(c3ccc(Cl)cc3)CC2)cc1 | -1.0 | i | 0.2 | 4.9 | 7.4 | -6.4
COc1ccc(CNC(=O)C(=O)NCCC2CCCCN2S(=O)(=O)c2cccs2)cc1 (stereo unspecified) | 2.1 | x | 6.5 | x | x | -5.7
CC(C)(C)OC(=O)NCCCC[C@H](NC(=O)c1nc[nH]c1C(=O)NCc1ccccc1)C(=O)OC(C)(C)C | 1.7 | i | 9.2 | 17.7 | -0.5 | 2.0
Cc1ccccc1-n1c(C)cc(/C=C2/C(=N)N3C(c4ccccc4)=CSC3=NC2=O)c1C | -4.3 | + | -32.5 | -5.1 | 86.0 | -2.6
O=C(Nc1cc2c(oc1=O)CCCC2=O)c1ccc(Cl)cc1 | 70.4 | + | 0.1 | 29.8 | 73.7* | 46.2
CCn1ccc2cc(OC)ccc2c1=S | -3.2 | i | 4.7 | 86.9* | 0.4 | -0.5
Cc1ccc(NC(=O)C(=O)NCCN2CCN(S(C)(=O)=O)CC2)cc1C | -0.8 | i | 10.0 | 61.1* | -0.6 | -7.9
ON/C=N/C(=S)Nc1ncc(C(F)(F)F)cc1Cl | -2.3 | i | 38.3* | 6.2 | -1.6 | -5.7
CCOC(=O)C(C)On1c(-n2nc(C)cc2C)nc2ccccc2c1=O (stereo unspecified) | -1.9 | i | 17.0 | 39.4 | -8.7 | -5.9
